Molecules are shown by their SMILES. Records with an inconclusive call do not appear. Active and inactive are the calls of the source. Calls come from the whole dose curve; as a rule, active = well fitted inhibition curve with a large enough effect; inconclusive = small, poorly fitted or top-dose-only effect; inactive = flat fitted curve, though single readings scatter.
% is set by controls: 0 for no effect and ±100 for the full control effect.

The assay relates to KB-3-1. The assay can be described thus: Cytotoxic Profiling of Annotated Libraries Using Quantitative High-Throughput Screening (AID 1296008). Note: nearly all actives have a fitted effect of over 60% in size. The following applies: Five cell lines viability, CellTiter-Glo ATP luminescence, 48-72 h; max response: active compounds read low. An outline of the steps:
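Compounds were pin-transferred onto cells and incubated 48 or 72 hr at 37 degree Celsius, 95% humidity. CellTiter-Glo was added, plates sat 10 min at room temperature, then ATP-coupled luminescence was imaged as the viability read-out.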
As to `CCCCCCCCCCCCCCCC(=O)OC[C@H](COP(=O)([O-])OCC[N+](C)(C)C)OC(=O)CCCCCCCCCCCCCCC`, the max response is -12.2% (inactive).
In the case of `CCCCCCCCCCCCCCCCOCCOCCOCCOCCOCCOCCOCCOCCOCCOCCOCCOCCOCCOCCOCCOCCOCCOCCOCCOCCO` it was -16.1% (inactive); in that of `NC(=O)c1ccc[n+]([C@@H]2O[C@H](COP(=O)([O-])OP(=O)(O)OC[C@H]3O[C@@H](n4cnc5c(N)ncnc54)[C@H](O)[C@@H]3O)[C@@H](O)[C@H]2O)c1`, -2.72% (inactive); in that of `CC(=O)[O][Al][O]C(C)=O`, -5.29% (inactive).
In the case of `CCCC1C(=O)N2C(N(C)C)=Nc3ccc(C)cc3N2C1=O` (stereo not drawn), the max response is -2.47% (inactive).
Regarding `Cc1ncc[nH]1`, the max response was 3.25% (inactive).
In the case of `OC[C@H]1OC([S-])[C@H](O)[C@@H](O)[C@@H]1O.[Au+]` (stereo partly drawn) it was 5.78% (inactive).
As for `OCC(O)CO`, the max response was 0.712% (inactive).

For the origin of these results see PubChem BioAssay (NCATS).
